The source made the active and inactive calls. The rule behind the calls is not given here.
Details: Ebola virus entry assay, reporter ratio channel; Channel type: primary

Compound | outcome | AC50
CCCCN1CCCC1C(=O)Nc1c(C)cc(C)cc1C (stereo not drawn) | inactive | –
COc1cc(C(=O)OCCCN2CCCN(CCCOC(=O)c3cc(OC)c(OC)c(OC)c3)CC2)cc(OC)c1OC | – | 12.6 µM (active)
CCOc1ccccc1O[C@H](c1ccccc1)[C@H]1CNCCO1 | – | 15.8 µM (active)
CN1CCCC(n2nc(Cc3ccc(Cl)cc3)c3ccccc3c2=O)CC1 (stereo not drawn) | – | 3.16 µM (active)
C[C@@H]1CN(CCCn2c3ccccc3c3ccccc32)C[C@H](C)N1 | – | 3.16 µM (active)
CCC(C(=O)OCCOCCN(CC)CC)c1ccccc1 (stereo not drawn) | – | 22.4 µM (active)
Nc1c2c(nc3c1CCC3)CCCC2 | – | 31.6 µM (active)
O=C1NCN(c2ccccc2)C12CCN(CCCC(c1ccc(F)cc1)c1ccc(F)cc1)CC2 | – | 1.26 µM (active)
CCN1C(=O)c2ccccc2C1Nc1ccc(OCCN2CCCCC2)cc1 (stereo not drawn) | – | 15.8 µM (active)
CSc1ccc2c(c1)C(N1CCN(C)CC1)Cc1ccccc1S2 (stereo not drawn) | – | 3.16 µM (active)
CC(C)(C)c1ccc(C(=O)CCCN2CCC(OC(c3ccccc3)c3ccccc3)CC2)cc1 | – | 8.91 µM (active)
CC(C)C[C@@H]1[C@H](c2ccccc2)OC(=O)N1CCCN1CCCCCC1 | – | 8.91 µM (active)
COc1ccc2c(c1)c(CC(=O)O)c(C)n2C(=O)c1ccc(Cl)cc1 | inactive | –
CN1CCCCC1CCN1c2ccccc2Sc2ccc(S(C)=O)cc21 (stereo not drawn) | – | 7.94 µM (active)
Cc1cc(C(C)(C)C)c(O)c(C)c1CC1=NCCN1 | – | 39.8 µM (active)
C[C@@H](C1=C(CCN(C)C)Cc2ccccc21)c1ccccn1 | – | 10 µM (active)
CN(C)C/C=C(/c1ccc(Br)cc1)c1cccnc1 | – | 35.5 µM (active)
CC(=O)SC[C@@H](Cc1ccccc1)C(=O)NCC(=O)OCc1ccccc1 | – | 28.2 µM (active)
CCCCN(CCCC)CCC(O)c1cc2c(Cl)cc(Cl)cc2c2cc(C(F)(F)F)ccc12 (stereo not drawn) | – | 4.47 µM (active)

Compound | outcome | AC50
Cc1cc(O)c(C(C)C)cc1Cl | inactive | –
CCCCCCCCCCCCCCCC[N+](C)(C)CCN(Cc1ccc(OC)cc1)c1ncccn1 | – | 39.8 µM (active)
CN(C(=O)CN(CCO)CC(=O)N(C)C(C)(C)Cc1ccccc1)C(C)(C)Cc1ccccc1 | – | 5.62 µM (active)
CCCC(C(=O)OCCN(CC)CC)(c1ccccc1)c1ccccc1 | – | 2.24 µM (active)
CCN(CC)CCOC(=O)C(c1ccccc1)C1CCCCC1 (stereo not drawn) | – | 1.58 µM (active)
O=C1NCCN1CCN1CCC(c2cn(-c3ccc(F)cc3)c3ccc(Cl)cc23)CC1 | – | 1 µM (active)
CCCCCCCCCCCCCCCCCCNC(=O)OC1CCN(C(=O)OC[C@H](COC(=O)N(Cc2cccc[n+]2CC)C(=O)c2ccccc2OC)OC)CC1 | inactive | –
C[C@H]1[C@H]2CC[C@H]3[C@@H]4CC=C5C[C@@H](N(C)C)CC[C@]5(C)[C@H]4CC[C@]23CN1C | – | 10 µM (active)
CC(C)COCC(CN(Cc1ccccc1)c1ccccc1)N1CCCC1 (stereo not drawn) | – | 2 µM (active)
Cc1cc(C2CCCCC2)n(O)c(=O)c1 | – | 39.8 µM (active)
O=C(CCN1CCN2CCCC2C1)N1c2ccccc2Sc2ccc(Cl)cc21 (stereo not drawn) | – | 10 µM (active)
CN(C)c1ccc(C(=C2C=CC(=[N+](C)C)C=C2)c2ccc(N(C)C)cc2)cc1 | – | 3.55 µM (active)
OCc1cc(C(O)CNCCCCCCOCCCCc2ccccc2)ccc1O (stereo not drawn) | – | 7.08 µM (active)
CC(=O)c1ccc2c(c1)N(CCCN1CCC(CCO)CC1)c1ccccc1S2 | – | 2.82 µM (active)
CCc1cccc(N(C)C(N)=Nc2cccc3ccccc23)c1 | – | 14.1 µM (active)
Nc1ccc2cc3ccc(N)cc3nc2c1 | – | 39.8 µM (active)
CN(C)[C@@H]1C(=O)C(C(=O)NCN2CCCC2)=C(O)[C@@]2(O)C(=O)C3=C(O)c4c(O)cccc4[C@@](C)(O)C3C[C@@H]12 (stereo partly drawn) | – | 11.2 µM (active)
CC(C)(C)c1ccc(C(O)CCCN2CCC(C(O)(c3ccccc3)c3ccccc3)CC2)cc1 (stereo not drawn) | – | 0.891 µM (active)
CN(C)CCOc1ccccc1Cc1ccccc1 | – | 3.16 µM (active)
